GPR32 ag: agonists of human resolvin D1 receptor DRV1 (GPR32) | O75388 | CHO-K1 GPR32 beta-arrestin PathHunter luminescence, 90 min; zero percent set by DMSO-only wells | activation, % at 76.9 µM | actives 2.5% (n = 48,000) | AID 1346428;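 active = activation of at least 60% and not above a set upper limit, about 1 call in 100 departs from these limits; inconclusive = activation of 40% to 60%, or above that upper limit; inactive = activation under 40%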; note: 0% is about no effect
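Agonism was scored by beta-Gal fragment complementation (chemiluminescent read, 1 h detection at ambient temperature) reporting beta-arrestin binding to GPR32 in engineered CHO-K1 cells. Compound treatment lasted 90 min at 37 C, normalized to a DMSO basal control.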
HTT-AS act: activates huntingtin-antisense promoter activity. HEK293 HTT-AS promoter firefly luciferase reporter, 24 h; response scale: percent change from vehicle, -100% = no light. Potency, µM (top dose mostly 57.5 µM), for the others: at the highest dose activity change, positive = activation, most hits filed as activators. actives 0.24% (n = 48,000); note: potency is the fitted concentration of half-maximal effect; nearly all actives have a fitted effect of over 55% in size
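Quantitative HTS used concentration series of up to 57.5 uM final on HEK293 luciferase reporter cells, 24 h at 37 degrees C. Readout was Dual-Glo firefly luminescence.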
GALC G270D up: raises human GALC G270D mutant activity in cells; P54803; 145M-Twi-hGALC-G270D cells, HMU-beta-Gal fluorescence, 48 h; Potency, µM (titrated, usually from 57.5 µM), usual class: activators; actives 0.1% (n = 45,000); note: potency is the fitted concentration of half-maximal effect; 0% is about no effect; nearly all actives have a fitted effect of over 65% in size
Target sequence (P54803 whole entry G286D): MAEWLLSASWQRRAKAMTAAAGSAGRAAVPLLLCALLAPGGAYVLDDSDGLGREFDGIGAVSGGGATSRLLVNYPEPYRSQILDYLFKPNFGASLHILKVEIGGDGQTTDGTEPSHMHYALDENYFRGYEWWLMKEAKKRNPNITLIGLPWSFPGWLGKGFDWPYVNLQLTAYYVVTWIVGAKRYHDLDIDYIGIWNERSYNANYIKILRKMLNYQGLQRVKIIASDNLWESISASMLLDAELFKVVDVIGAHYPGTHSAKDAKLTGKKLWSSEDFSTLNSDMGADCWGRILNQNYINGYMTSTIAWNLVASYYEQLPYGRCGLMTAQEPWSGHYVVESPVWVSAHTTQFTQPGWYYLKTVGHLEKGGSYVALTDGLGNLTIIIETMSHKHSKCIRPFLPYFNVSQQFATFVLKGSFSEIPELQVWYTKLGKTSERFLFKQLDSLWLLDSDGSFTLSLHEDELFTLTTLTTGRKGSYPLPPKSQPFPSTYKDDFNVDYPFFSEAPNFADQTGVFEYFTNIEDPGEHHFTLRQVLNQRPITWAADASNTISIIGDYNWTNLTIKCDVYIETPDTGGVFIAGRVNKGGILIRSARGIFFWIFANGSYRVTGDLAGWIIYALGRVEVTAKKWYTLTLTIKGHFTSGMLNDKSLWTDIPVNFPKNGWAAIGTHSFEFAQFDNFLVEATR
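qHTS, 1536-well; 145M-Twi-hGALC-G270D cells (WT line also made) in DMEM/F12 + 10% FBS; compound incubation on live cells; HMU-β-gal 0.1 mM final, pH 5.2, NaTC; carbonate stop; fluorescence increase = enhanced residual activity.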
B2AR arrestin ag: ADRB2 beta-arrestin recruitment | 44,000 tested, under 10 active | HTLA Tango cells, beta-arrestin recruitment, luciferase luminescence, 18 h | Potency, µM (titrated, usually from 46.1 µM), hits mostly activators | P07550;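 note: potency is the fitted concentration of half-maximal effect; 0% = DMSO and full agonism = EC100 isoproterenol or metaproterenol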
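First, Tango cells carrying beta2-AR and beta-arrestin fusions received compound up to 46 microM. After 18 hr at 37 degrees C, luciferase substrate was added for 15 minutes, then luminescence gave %Activity for curve fitting.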
HTT promoter inh: HTT promoter inhibition; Potency, µM (series often up to 57.5 µM), for inactives: at the top dose activity change, negative = inhibition, most hits filed as inhibitors; HEK293 HTT promoter firefly luciferase reporter, 24 h; AID 1508623; actives 0.93% (n = 48,000); note: potency is the fitted concentration of half-maximal effect; nearly all actives have a fitted effect of over 50% in size
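Firefly luciferase readout (Dual-Glo, 10 min RT) after 24 h, 37 °C compound exposure (final up to 57.5 uM) of HEK293 reporter cells cultured 24 h beforehand; PTC124 at 50 uM final as control inhibitor; activity scaled vehicle 0%, zero RLU -100%.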
FH mod: Identification of activators of human fumarate hydratase by quantitative high-throughput screening; Fumarate hydratase, mitochondrial (Homo sapiens), P07954; FH coupled MDH/diaphorase resazurin fluorescence, 15 min; Potency, µM (top dose mostly 79.9 µM), for inactives: top-dose activity change, negative = inhibition, hits mostly inhibitors; actives 0.22% (n = 54,000); AID 1347055, 2019; note: potency is the fitted concentration of half-maximal effect; % is set by controls: 0 for no effect and ±100 for the full control effect; the screen sought activators but most active calls are inhibition curves; nearly all actives have a fitted effect of over 45% in size
Numbers without * were called inactive; i = inactive; ? = inconclusive; . = no result given; ! = not active in a repeat; [ ] = remark or other dose. This is a sample that favours compounds with a hit; in the whole collection about 3.7% have one here. Unless noted, calls come from the whole dose curve; as a rule, active = well fitted curve in the direction sought with a large enough effect; inconclusive = small, poorly fitted or top-dose-only effect, or another doubt; inactive = no such curve, though single readings can be large; an effect the other way counts as inactive or inconclusive.

SMILES	GPR32 ag	HTT-AS act	GALC G270D up	B2AR arrestin ag	HTT promoter inh	FH mod
CN1CCC(c2cn(C)c3ccc(OS(=O)(=O)c4c(F)cccc4F)cc23)CC1	.	.	.	.	.	1%
Cc1n[nH]c(C)c1S(=O)(=O)N(CC(=O)Nc1ccc(C(F)(F)F)cc1)c1ccc(C(C)C)cc1	12	-59%	i	i	?	-18%
CCCNc1nc(NCc2ccccc2OC)c2cnn(C)c2n1	?	-29%	i	i	?	-12%
COc1ccc(-c2cnc(-c3cccc4c3-c3ccccc3C4=O)o2)cc1	.	.	.	.	.	5%[53.3 µM]
Cc1cn(C2C[C@H](O)[C@@H](CO)O2)c(=O)[nH]c1=O (stereo partly specified)	.	.	.	.	.	16%
COc1ccccc1N(CC(=O)NCCSCc1cccc(Cl)c1)S(C)(=O)=O	88*	-26%	i	i	?	-11%
COc1ccc(NC(=O)CN(C)S(=O)(=O)c2ccc3[nH]c4c(c3c2)CCCC4)cc1Cl	91*	-35%	i	i	0%	-28%
CCOC(=O)c1ccc(N2C(=O)c3[nH]nc(-c4ccccc4)c3C2c2cccs2)cc1 (stereo unspecified)	-21	-63%	i	i	16µM*	-22%
COc1cc(NC(=O)CSc2nc(-c3ccco3)cc(C(F)(F)F)n2)cc(OC)c1OC	7	-75%	i	i	13µM*	-9%
Cc1ccc(NS(=O)(=O)c2ccc3c(c2)NC(=O)CCS3)c(Br)c1	120*	-34%	i	i	?	-11%
O=C(O)CN(CCN(CC(=O)O)CC(=O)O)CCN(CC(=O)O)CC(=O)O	70*!	1%[25.1 µM]	i	.	-8%[25.2 µM]	-8%[53.3 µM]
CSc1ccc(CCNC(=O)Cn2ncc3c(=O)oc4ccccc4c32)cc1	67*	-4%	i	i	-13%	-1%
Cc1ccc(NS(=O)(=O)c2ccc3c(c2)NC(=O)CCS3)cc1C	?	-38%	i	i	?	-18%
Cc1ccc(S(=O)(=O)NCCc2csc3nc(-c4ccccc4F)nn23)cc1C	105*	-24%	i	i	-36%	-1%
COc1ccc2c(C)c(CCC(=O)NCCc3ccc(OC)c(OC)c3)c(=O)oc2c1	68*	.	.	i	.	.
Cc1cccc(C)c1Nc1c(-c2ccccc2Cl)nc2cnccn12	11	-36%	22µM*	i	?	-4%
O=C(Nc1cccc(C(F)(F)F)c1)c1cc(-c2ccc3c(c2)OCCO3)on1	94*	-8%	i	i	?	2%
CN(C)CCCCCCNC(=O)c1cccc(-c2cc(O)c3ncccc3c2)c1	.	.	.	.	.	20%
CCOC(=O)c1c(N)n(-c2ccc(CC)cc2)c2nc3ccccc3nc12	3	-21%	i	i	-15%	-1%
CC(C)(C)OC(=O)N1CCC(c2c(C(=O)N3CCCCC3)cnn2-c2cccc(F)c2)CC1	2	0%	10µM*	i	-11%	-20%
Cc1ccc(NC(=O)/C(C#N)=C/c2cc(C)n(-c3ccc(Br)cc3)c2C)cc1C	63*	-85%	i	i	-18%	-12%
CCOc1cccc(C(=O)Nc2ccc3oc(-c4cccnc4)nc3c2)c1	107*	-8%	i	i	?	-5%
CCn1c(=O)cc(OCC(=O)Nc2ccccc2Cl)c2ccccc21	-17	-37%	?	i	-18%	-12%
O=C(Nc1c(-c2cccs2)nc2ccccn12)c1ccc(Cl)cc1	.	.	.	.	.	-3%
CC1=CC(=O)c2ccccc2C1=O	62*	-27%	i	.	-21%	?
SMILES	GPR32 ag	HTT-AS act	GALC G270D up	B2AR arrestin ag	HTT promoter inh	FH mod
O=C(CCNS(=O)(=O)c1ccc2c(c1)CCN2C(=O)C1CC1)N1CCN(c2ccc(F)cc2)CC1	69*	-45%	i	i	?	-8%
O=C(COc1ccccc1[N+](=O)[O-])Nc1ccc(-c2nc3ccccc3s2)cc1	5	?	?	i	44%	-4%
O=C(c1ccc(-c2ccc(Cl)cc2)o1)N(Cc1ccccn1)c1ccc(N2CCNCC2)cc1	.	.	.	.	.	6%
CCOc1cc(C(=O)Nc2ccc(NC(=O)c3cc4ccccc4o3)c(OC)c2)cc(OCC)c1OCC	105*	-23%	i	i	-19%	-3%
CC(C)(C)C1CCc2nc(NC(=O)COc3ccccc3[N+](=O)[O-])sc2C1 (stereo unspecified)	-2	-77%	i	i	4.5µM*	-13%
CC(C)(C)c1ccc(S(=O)(=O)c2cnc(SCC(=O)Nc3ccc(F)c(Cl)c3)[nH]c2=O)cc1	-13	-10%	i	i	4%	?
Cc1ccc(NC(=O)c2ccc3snnc3c2)cc1Cl	95*	?	i	i	38%	-2%
O=C(CC1Nc2cccc3cccc(c23)NC1=O)Nc1ccc(F)cc1 (stereo unspecified)	64*	-24%	i	i	0%	-23%
COc1ccccc1C(=O)N1c2ccccc2C(C)(c2ccc(Cl)cc2)CC1(C)C (stereo unspecified)	-24	-50%	i	i	25µM*	-10%
COCCNC(=O)Cn1nc(C)c2c(C)n(-c3ccc(C)cc3)nc2c1=O	-14	-27%	i	i	-13%	-8%
Nc1nc(SCC(=O)Nc2cccc(C(F)(F)F)c2)n[nH]1	15	-7%	i	i	-19%	-3%
CCc1c(C)c2ccc3c(c2oc1=O)CN(Cc1ccccc1)CO3	48	-22%	25µM*	i	-36%	2%
C=C[C@](C)(CC/C=C(\C)C(=O)O)O[C@@H]1OC[C@H](O)[C@H](O)[C@H]1O	.	.	.	.	.	-3%[53.3 µM]

Screening results from PubChem BioAssay.
